Measured values reported in PubChem BioAssay AID1159580 (chemical genetic matrix, 2015).
The whole screen tested about 5,500 compounds, of which about 2,000 (36%) were called active. Not shown: some 18% with an inconclusive outcome. Cut-off read from the data, not from the text of the source: active = normalized growth mostly below about 0.91 (no sharp cut-off); inconclusive = no clear call, values can overlap the other calls; inactive = mostly above about 0.92. Some of the results follow.

Assay: chemical genetic growth profiling, strain panel (AID 1159580);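 note: tested at 20 µM; growth read once vehicle control cultures reached saturation at 30 °C; 1 = growth at the plate median or of vehicle wells; lower values mean less growth of the strain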
Details: growth OD

Measured: normalized growth

CSc1nc(NC(C)C)nc(NC(C)C)n1
active: S. cerevisiae deletion strains, locus YLR262C, strain YPT6 (second series), stronger effect = lower value 0.856
inactive: S. cerevisiae deletion strains, locus YJR075W, strain HOC1, stronger effect = lower value 1.02 | S. cerevisiae deletion strains, locus YKL009W, strain mrt4, stronger effect = lower value 1.03 | S. cerevisiae deletion strains, locus YKL068W, stronger effect = lower value 1 | S. cerevisiae deletion strains, locus YKL085W, strain MDH1 (second series), stronger effect = lower value 1.01 | S. cerevisiae deletion strains, locus YKL085W, strain MDH1, stronger effect = lower value 1.01 | S. cerevisiae deletion strains, locus YKL160W, strain elf1, stronger effect = lower value 0.979 | S. cerevisiae deletion strains, locus YKL190W, strain CNB1, stronger effect = lower value 1.02 | S. cerevisiae deletion strains, locus YKR001C, strain vps1, stronger effect = lower value 1.03 | S. cerevisiae deletion strains, locus YKR026C, strain gcn3, stronger effect = lower value 0.973 | S. cerevisiae deletion strains, locus YKR091W, strain srl3, stronger effect = lower value 0.973 | S. cerevisiae deletion strains, locus YLL001W, strain dnm1, stronger effect = lower value 0.979 | S. cerevisiae deletion strains, locus YLL026W, stronger effect = lower value 0.975 | S. cerevisiae deletion strains, locus YLL041C, strain sdh2, stronger effect = lower value 0.983 | S. cerevisiae deletion strains, locus YLR027C, strain aat2, stronger effect = lower value 0.967 | S. cerevisiae deletion strains, locus YLR039C, strain RIC1, stronger effect = lower value 0.987 | S. cerevisiae deletion strains, locus YLR058C, strain SHM2, stronger effect = lower value 1.01 | S. cerevisiae deletion strains, locus YLR102C, strain apc9, stronger effect = lower value 1 | S. cerevisiae deletion strains, locus YLR113W, strain HOG1, stronger effect = lower value 0.993 | S. cerevisiae deletion strains, locus YLR221C, strain rsa3, stronger effect = lower value 0.971 | S. cerevisiae deletion strains, locus YLR258W, strain gsy2, stronger effect = lower value 0.964 | S. cerevisiae deletion strains, locus YLR262C, strain YPT6, stronger effect = lower value 1.03 | S. cerevisiae deletion strains, locus YLR268W, strain sec22, stronger effect = lower value 1.01 | S. cerevisiae deletion strains, locus YLR320W, strain mms22, stronger effect = lower value 0.961 | S. cerevisiae deletion strains, locus YLR330W, strain CHS5, stronger effect = lower value 1.01 | S. cerevisiae deletion strains, locus YLR342W, strain FKS1 (second series), stronger effect = lower value 0.974 | S. cerevisiae deletion strains, locus YLR342W, strain FKS1, stronger effect = lower value 0.958 | S. cerevisiae deletion strains, locus YLR357W, strain rsc2, stronger effect = lower value 0.923 | S. cerevisiae deletion strains, locus YLR370C, strain arc18, stronger effect = lower value 0.969 | S. cerevisiae deletion strains, locus YLR371W, strain rom2, stronger effect = lower value 0.999 | S. cerevisiae deletion strains, locus YLR384C, strain iki3, stronger effect = lower value 0.972 | S. cerevisiae deletion strains, locus YLR418C, strain cdc73, stronger effect = lower value 1.04 | S. cerevisiae deletion strains, locus YML016C, strain PPZ1, stronger effect = lower value 0.989 | S. cerevisiae deletion strains, locus YML032C, strain rad52, stronger effect = lower value 1.03 | S. cerevisiae deletion strains, locus YML120C, strain ndi1, stronger effect = lower value 0.966 | S. cerevisiae deletion strains, locus YML124C, strain tub3, stronger effect = lower value 1.02 | S. cerevisiae deletion strains, locus YMR058W, strain fet3, stronger effect = lower value 0.97 | S. cerevisiae deletion strains, locus YMR078C, strain ctf18, stronger effect = lower value 1.02 | S. cerevisiae deletion strains, locus YMR125W, strain sto1, stronger effect = lower value 0.958 | S. cerevisiae deletion strains, locus YMR129W, stronger effect = lower value 0.973 | S. cerevisiae deletion strains, locus YMR205C, strain PFK2, stronger effect = lower value 0.944 | S. cerevisiae deletion strains, locus YMR223W, strain ubp8, stronger effect = lower value 1.01 | S. cerevisiae deletion strains, locus YMR231W, strain pep5, stronger effect = lower value 0.973 | S. cerevisiae deletion strains, locus YMR263W, strain SAP30, stronger effect = lower value 1.02 | S. cerevisiae deletion strains, locus YMR307W, strain GAS1, stronger effect = lower value 1.05 | S. cerevisiae deletion strains, locus YNL067W, strain RPL9B, stronger effect = lower value 0.999 | S. cerevisiae deletion strains, locus YNL071W, strain lat1, stronger effect = lower value 0.978 | S. cerevisiae deletion strains, locus YNL128W, strain TEP1, stronger effect = lower value 1.01 | S. cerevisiae deletion strains, locus YNL153C, strain GIM3, stronger effect = lower value 1 | S. cerevisiae deletion strains, locus YNL183C, strain NPR1, stronger effect = lower value 0.969 | S. cerevisiae deletion strains, locus YNL209W, strain ssb2, stronger effect = lower value 0.987 | S. cerevisiae deletion strains, locus YNL233W, strain BNI4, stronger effect = lower value 1.02 | S. cerevisiae deletion strains, locus YNL248C, strain rpa49, stronger effect = lower value 0.979 | S. cerevisiae deletion strains, locus YNL250W, strain rad50, stronger effect = lower value 1.01 | S. cerevisiae deletion strains, locus YNL271C, strain bni1, stronger effect = lower value 1.01 | S. cerevisiae deletion strains, locus YNL298W, strain CLA4, stronger effect = lower value 1 | S. cerevisiae deletion strains, locus YNL307C, strain MCK1, stronger effect = lower value 1.01 | S. cerevisiae deletion strains, locus YNL322C, strain KRE1 (second series), stronger effect = lower value 0.962 | S. cerevisiae deletion strains, locus YNL322C, strain KRE1, stronger effect = lower value 1.01 | S. cerevisiae deletion strains, locus YNR049C, strain mso1, stronger effect = lower value 0.953 | S. cerevisiae deletion strains, locus YNR052C, strain pop2, stronger effect = lower value 1.02 | S. cerevisiae deletion strains, locus YOL006C, strain TOP1, stronger effect = lower value 1.02 | S. cerevisiae deletion strains, locus YOL012C, strain htz1 0.96 | S. cerevisiae deletion strains, locus YOL147C, strain pex11, stronger effect = lower value 1.02 | S. cerevisiae deletion strains, locus YOR001W, strain rrp6, stronger effect = lower value 0.98 | S. cerevisiae deletion strains, locus YOR061W, strain CKA2, stronger effect = lower value 1 | S. cerevisiae deletion strains, locus YOR069W, strain VPS5, stronger effect = lower value 1.01 | S. cerevisiae deletion strains, locus YOR070C, strain gyp1, stronger effect = lower value 0.962 | S. cerevisiae deletion strains, locus YOR080W, strain dia2, stronger effect = lower value 0.963 | S. cerevisiae deletion strains, locus YOR083W, strain WHI5, stronger effect = lower value 0.969 | S. cerevisiae deletion strains, locus YOR106W, strain vam3, stronger effect = lower value 0.956 | S. cerevisiae deletion strains, locus YOR136W, strain idh2, stronger effect = lower value 1.03 | S. cerevisiae deletion strains, locus YOR144C, strain elg1, stronger effect = lower value 1.01 | S. cerevisiae deletion strains, locus YOR184W, strain ser1, stronger effect = lower value 1.03 | S. cerevisiae deletion strains, locus YOR231W, strain MKK1, stronger effect = lower value 1.03 | S. cerevisiae deletion strains, locus YOR265W, strain rbl2, stronger effect = lower value 0.962 | S. cerevisiae deletion strains, locus YOR270C, strain vph1, stronger effect = lower value 0.934 | S. cerevisiae deletion strains, locus YOR290C, strain snf2, stronger effect = lower value 0.95 | S. cerevisiae deletion strains, locus YOR316C, strain cot1, stronger effect = lower value 1.01 | S. cerevisiae deletion strains, locus YPL051W, strain arl3, stronger effect = lower value 0.963 | S. cerevisiae deletion strains, locus YPL055C, strain LGE1, stronger effect = lower value 1.04 | S. cerevisiae deletion strains, locus YPL078C, strain atp4, stronger effect = lower value 0.969 | S. cerevisiae deletion strains, locus YPL106C, strain sse1, stronger effect = lower value 0.986 | S. cerevisiae deletion strains, locus YPL240C, strain hsp82, stronger effect = lower value 0.966 | S. cerevisiae deletion strains, locus YPL241C, strain CIN2, stronger effect = lower value 1.01 | S. cerevisiae deletion strains, locus YPL256C, strain CLN2, stronger effect = lower value 1.04 | S. cerevisiae deletion strains, locus YPR119W, strain clb2, stronger effect = lower value 1.02 | S. cerevisiae deletion strains, locus YPR141C, strain kar3, stronger effect = lower value 1.02 | S. cerevisiae deletion strains, locus YPR163C, strain tif3, stronger effect = lower value 1.02 | S. cerevisiae deletion strains, locus YPR167C, strain met16, stronger effect = lower value 1.01 | S. cerevisiae deletion strains, strain wtn01, stronger effect = lower value 1.01 | S. cerevisiae strains, strain wild type, stronger effect = lower value 1.01
